Unmarked numbers belong to inactive results. Results filed as inconclusive are left out. Active and inactive are the calls of the source. Unless noted, the call rests on the fitted dose curve; in most records, active means well fitted curve in the direction sought with a large enough effect; inconclusive means small, poorly fitted or top-dose-only effect, or another doubt; inactive means no such curve, though single readings can be large; an effect the other way counts as inactive or inconclusive.
Assays:
[1] = target: Glucocorticoid receptor (Homo sapiens) (UniProt P04150); assay: GR-GFP Redistribution (AID 450;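 active means compounds whose dose series gives a full or clear partial fitted curve of increased nuclear translocation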; further: potency means the concentration at half of the fitted maximal effect); conditions: U2OS GR-GFP nuclear translocation, laser cytometry, 2 h
Chain of Glucocorticoid receptor (Homo sapiens) (P04150 whole entry, looked up, the tested form may be a part): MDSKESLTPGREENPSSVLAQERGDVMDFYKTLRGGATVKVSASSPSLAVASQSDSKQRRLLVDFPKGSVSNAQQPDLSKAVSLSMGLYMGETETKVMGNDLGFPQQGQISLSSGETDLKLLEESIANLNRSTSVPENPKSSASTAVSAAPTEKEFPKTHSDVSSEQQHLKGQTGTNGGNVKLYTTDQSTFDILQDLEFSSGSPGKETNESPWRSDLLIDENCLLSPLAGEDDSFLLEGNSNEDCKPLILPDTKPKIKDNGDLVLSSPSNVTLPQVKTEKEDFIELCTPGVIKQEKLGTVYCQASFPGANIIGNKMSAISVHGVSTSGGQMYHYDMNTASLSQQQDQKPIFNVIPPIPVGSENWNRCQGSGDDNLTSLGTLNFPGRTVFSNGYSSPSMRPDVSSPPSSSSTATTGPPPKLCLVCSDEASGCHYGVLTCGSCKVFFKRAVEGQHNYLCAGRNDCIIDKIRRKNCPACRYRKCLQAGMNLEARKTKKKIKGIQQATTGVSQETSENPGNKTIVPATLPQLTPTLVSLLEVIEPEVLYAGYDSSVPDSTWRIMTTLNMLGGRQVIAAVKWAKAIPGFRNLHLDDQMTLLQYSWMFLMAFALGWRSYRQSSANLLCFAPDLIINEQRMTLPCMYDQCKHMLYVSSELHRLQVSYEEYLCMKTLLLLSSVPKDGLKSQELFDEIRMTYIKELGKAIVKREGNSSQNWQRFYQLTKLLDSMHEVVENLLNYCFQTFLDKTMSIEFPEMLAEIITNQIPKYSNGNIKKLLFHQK

[2] = target: Glucocorticoid receptor (Homo sapiens) (UniProt P04150); assay: GR-EFC Redistribution (AID 451; calls by dose curve; further: potency means the concentration at half of the fitted maximal effect); conditions: CHO-K1 GR-EFC translocation, beta-gal luminescence, 2 h
In short: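 Translocation of GR-ED fusion to nuclear EA restores b-gal, read by luminescence after 1 h room-temperature detection. Engineered CHO-K1 biosensor cells, 1,000/well, exposed 2 h at 37 C to titrations up to 46 uM final.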

[3] = target: Mitogen-activated protein kinase 10 (Mus musculus) (UniProt Q61831); assay: JNK3 AlphaScreen Assay (AID 530; active means well fitted curve in either direction with a large enough effect, not every such curve was filed as active;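 further: kinase came from lysate of stimulated human HepG2 cells; signal reports phosphorylation of biotinylated GST-cJun 1-79 at Ser73 with 10 µM ATP; on the % scale 0 is the no-effect control and ±100 the full control effect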); conditions: JNK3 lysate, c-Jun phosphorylation; series mostly up to 25.6 µM
In short: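 Kinase buffer: 20 mM Tris-HCl pH 7.6, 10 mM MgCl2, 1 mM DTT, 0.1 mM Na3VO4, 0.01% Tween-20; ATP 10 uM. Substrate biotin-GST-cJun(1-79), enzyme from activated HepG2 lysates. Detection by Ser73 phospho-antibody AlphaScreen.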

[4] = Cell Viability - N2a (AID 540); conditions: N2a mouse neuroblastoma cell viability; activity change, negative = cytotoxicity: at 92.2 µM (top of the series); further: nearly all actives have a fitted effect of over 45% in size; further: potency means the concentration at half of the fitted maximal effect;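 on activity change, negative = cytotoxicity: plate controls were DMSO alone for no effect and tamoxifen control for full effect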
In short: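 N2a mouse neuroblastoma, 1500 cells/well, 5 hr settle; compound 40 hr, 37 °C; CellTiter-Glo 20 min RT; luminescence; Hill-fit AC50.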

[5] = Cell Viability - NIH 3T3 (AID 541); conditions: NIH 3T3 cell viability, qHTS; activity change, negative = cytotoxicity: at 92.2 µM (top of the series); further: nearly all actives have a fitted effect of over 25% in size; further: potency means the concentration at half of the fitted maximal effect;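 on activity change, negative = cytotoxicity: plate controls were DMSO alone for no effect and tamoxifen positive control for full effect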
In short: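 qHTS format; 40 hr compound exposure, 37 °C; CellTiter-Glo luminescence (cellular ATP) read-out after 20 min at RT. Decrease in ATP = cytotoxicity; AC50 from standard Hill fit.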

[6] = Cell Viability - HUV-EC-C (AID 542); conditions: HUV-EC-C endothelial cell viability, qHTS; series mostly up to 92.2 µM; further: nearly all actives have a fitted effect of over 35% in size; further: potency means the concentration at half of the fitted maximal effect; on activity change, negative = cytotoxicity: on the % scale 0 is the no-effect control and ±100 the full control effect
In short: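 Luminescent ATP read-out (CellTiter-Glo, 20 min room temperature) after 40 hr compound treatment of HUV-EC-C cells at 37 °C. Concentration-response data fitted with the standard Hill equation to give AC50; tamoxifen and doxorubicin served as positive controls.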

[7] = Cell Viability - SH-SY5Y (AID 544); conditions: SH-SY5Y neuroblastoma cell viability; viability change, negative = cytotoxic: at 92.2 µM (top of the series); further: nearly all actives have a fitted effect of over 55% in size; further: potency means the concentration at half of the fitted maximal effect
In short: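 SH-SY5Y, 1500 cells/well, 5 hr pre-incubation 37 °C; cpd 40 hr 37 °C; CellTiter-Glo 20 min RT; luminescence (ATP) read. qHTS concentration-response, Hill fit → AC50. Tamoxifen, doxorubicin as positive controls.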

[8] = Cell Viability - Renal Proximal Tubule (AID 545); conditions: renal proximal tubule cells viability, primary cells of rat origin; activity change, negative = cytotoxicity: at 91.7 µM (top of the series); further: nearly all actives have a fitted effect of over 40% in size
In short: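 In this qHTS format, normal rat kidney-derived proximal tubule cells in complete culture medium receive compound titrations, then sit 40 hours at 37 °C before luciferase-based ATP quantitation; potency is reported as AC50 from concentration-response curves.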

[9] = Cell Viability - Mesenchymal (AID 546); conditions: mesenchymal cells viability, qHTS; activity change, negative = cytotoxicity: at 91.7 µM (top of the series);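 further: cells exposed to compound for 40 hours before reading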
In short: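 CellTiter-Glo luminescence (intracellular ATP, 20 min room temperature) after 40 hr compound exposure at 37 °C of 1000 glomerulus-derived human kidney mesenchymal cells/well; AC50 values obtained by fitting qHTS concentration-response data to the Hill equation.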

[10] = target: 3',5'-cyclic-AMP phosphodiesterase 4B (Homo sapiens) (UniProt Q07343); assay: qHTS Assay for Inhibitors of PDE-IV (AID 607; active means well fitted activation curve with a large enough effect in the main read-out, with a control signal flat, not every such curve was filed as active; further: % of control where 0% means no effect); conditions: HEK293 ACTOne CNG channel cells, membrane potential fluorescence; series mostly up to 22.9 µM
Chain of 3',5'-cyclic-AMP phosphodiesterase 4B (Homo sapiens) (Q07343 whole entry, looked up): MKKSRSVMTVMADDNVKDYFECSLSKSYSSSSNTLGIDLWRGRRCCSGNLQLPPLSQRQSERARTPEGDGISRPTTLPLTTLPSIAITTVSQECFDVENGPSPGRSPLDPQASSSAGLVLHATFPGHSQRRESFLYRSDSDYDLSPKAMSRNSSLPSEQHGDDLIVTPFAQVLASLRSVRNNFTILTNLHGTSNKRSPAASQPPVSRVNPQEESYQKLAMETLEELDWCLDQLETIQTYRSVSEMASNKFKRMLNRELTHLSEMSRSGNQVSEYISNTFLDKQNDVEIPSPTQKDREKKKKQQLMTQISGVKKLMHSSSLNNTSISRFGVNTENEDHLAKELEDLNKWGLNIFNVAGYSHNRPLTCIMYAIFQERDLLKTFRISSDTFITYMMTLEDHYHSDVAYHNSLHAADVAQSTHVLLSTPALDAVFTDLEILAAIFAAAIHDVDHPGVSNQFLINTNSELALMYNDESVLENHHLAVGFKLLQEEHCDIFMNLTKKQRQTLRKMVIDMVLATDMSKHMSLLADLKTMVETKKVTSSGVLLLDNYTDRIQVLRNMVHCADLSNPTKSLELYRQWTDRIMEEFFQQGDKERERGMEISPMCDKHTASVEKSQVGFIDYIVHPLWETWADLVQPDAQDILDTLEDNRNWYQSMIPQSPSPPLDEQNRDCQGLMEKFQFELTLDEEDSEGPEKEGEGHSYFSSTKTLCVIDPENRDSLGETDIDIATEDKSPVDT
In short: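 Live HEK293 cells with a modified cyclic nucleotide-gated (CNG) channel report intracellular cAMP via membrane-potential dye fluorescence (ex 535/em 590 nm). Endogenous PDE-IV was targeted. Compounds were tested at up to 22.9 uM final; RO 20-1724 100 uM served as control.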

[11] = Cellular Toxicity (caspase-3) HepG2 (AID 654); conditions: HepG2 caspase-3 activation, luminescence; series mostly up to 92.2 µM;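 further: cells exposed to compound for 16 hours before reading; 0% = DMSO alone and 100% = caspase signal from 100 µM tamoxifen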
In short: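 Luminescent Caspase-Glo 3/7 readout after 16 hr compound exposure of human hepatocellular carcinoma HepG2 cells at 37 °C; qHTS concentration-response, normalized DMSO = 0%, 100 uM tamoxifen = 100%; AC50 by standard Hill equation.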

[12] = Cellular Toxicity (caspase-3) Jurkat (AID 655); conditions: Jurkat caspase-3 activation, luminescence; series mostly up to 92.2 µM;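 further: cells exposed to compound for 16 h at 37 °C before reading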
In short: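 qHTS in human Jurkat T-cell leukemia line: 16 hr compound treatment at 37 °C, caspase-3/7 activity measured by Caspase-Glo luminescence. AC50 derived from Hill equation.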

[13] = Cellular Toxicity (caspase-3) HUV-EC-C (AID 656); conditions: HUV-EC-C cells, caspase-3 activation (apoptosis), vehicle = 0, 100 µM tamoxifen = 100%; series mostly up to 92.2 µM
In short: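 Concentration-dependent caspase 3/7 induction was assessed in HUV-EC-C cells exposed for 16 hours. Data scaled between DMSO and tamoxifen (100 uM) controls.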

[14] = Cellular Toxicity (caspase-3) SHSY5Y (AID 657); conditions: SH-SY5Y caspase-3 activation; series mostly up to 91.7 µM;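 further: cells exposed to compound for 16 hours at 37 °C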
In short: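 Readout: caspase-cleaved peptide-aminoluciferin substrate driving luciferase light in SH-SY5Y neuroblastoma cells after 16 h treatment. Response normalized to DMSO and 10 uM staurosporine controls.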

[15] = Cellular Toxicity (caspase-3) BJ (AID 658); conditions: BJ fibroblasts, luminescence, normalized: DMSO 0%, staurosporine 100%; series mostly up to 91.7 µM;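 further: 0% = DMSO basal and 100% = 10 µM staurosporine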
In short: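 Caspase-Glo 3/7 luminescence, read 1 hr after reagent at room temperature, in normal BJ fibroblasts exposed 16 hours at 37 °C. AC50 values from Hill-equation concentration-response, scaled between DMSO basal and 10 uM staurosporine as 100%.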

[16] = Cellular Toxicity (caspase-3) MRC-5 (AID 659); conditions: MRC-5 cells, luminescence; Potency: caspase-3 activation; series mostly up to 91.7 µM;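 further: 0% = DMSO basal and 100% = 10 µM staurosporine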
In short: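 Luminescent Caspase-Glo 3/7 read-out (1 h, room temperature) after a 16 h, 37 °C compound exposure of MRC-5 lung fibroblasts at 1500 cells/well. Concentration-response AC50 from Hill equation; 0% DMSO, 100% 10 uM staurosporine.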

[17] = Cellular Toxicity (caspase-3) Mesangial (AID 660); conditions: mesangial cells, normalized: DMSO 0%, 100 µM tamoxifen 100%; series mostly up to 91.7 µM;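 further: combined caspase 3 and 7 activity read by Caspase-Glo luminescence; cells exposed to compound for 16 h before the caspase read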
In short: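 Luminescent Caspase-Glo 3/7 readout (aminoluciferin substrate cleavage, 20 min RT) after 16 h compound exposure at 37 °C of normal human mesangial cells. Signal increase normalized between DMSO basal and 100 uM tamoxifen; Hill-equation AC50.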

[18] = Cellular Toxicity (caspase-3) SK-N-SH (AID 661); conditions: SK-N-SH caspase-3 activation, qHTS; series mostly up to 91.7 µM;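 further: 0% = DMSO basal and 100% = 10 µM staurosporine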
In short: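 Luminescent Caspase-Glo 3/7 read-out after 16 hr compound exposure of SK-N-SH neuroblastoma cells at 37 °C. Signal increase normalized to DMSO (basal) and 10 uM staurosporine (100%); AC50 from Hill equation fits of qHTS concentration-response data.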

[19] = Cellular Toxicity (caspase-3) H-4-II-E (AID 663); conditions: H-4-II-E rat hepatoma; Potency: caspase-3 activation; series mostly up to 92.2 µM;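 further: cells exposed to compound for 16 hr before readout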
In short: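 Caspase 3/7 activation measured by luminescent aminoluciferin substrate cleavage after 16 hr compound treatment of H-4-II-E cells in complete medium. Increase normalized between DMSO (basal) and 100 uM tamoxifen (100%); Hill-equation AC50 from concentration-response.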

[20] = Cell Viability - H-4-II-E (AID 543); conditions: H-4-II-E rat hepatoma viability; series mostly up to 92.2 µM; further: potency means the concentration at half of the fitted maximal effect; nearly all actives have a fitted effect of over 35% in size
In short: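 qHTS, rat hepatoma H-4-II-E, 1500 cells/well; 40 hr compound exposure, 37 °C; CellTiter-Glo ATP luminescence after 20 min RT; AC50 by standard Hill fit.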

Compound: C=C(CC)C(=O)c1ccc(OCC(=O)O)c(Cl)c1Cl
- Potency [1]: > 20.6 µM
- Potency [2]: > 20.6 µM
- outcome [3]: inactive
- activity change, negative = cytotoxicity [4]: -112% (active)
- activity change, negative = cytotoxicity [5]: -86.1% (active)
- Potency [6]: inactive
- viability change, negative = cytotoxic [7]: -99.4% (active)
- activity change, negative = cytotoxicity [8]: -86.3% (active)
- activity change, negative = cytotoxicity [9]: -21.9%
- outcome [10]: inactive
- Potency [11]: inactive
- Potency [12]: inactive
- outcome [13]: inactive
- Potency [14]: inactive
- outcome [15]: inactive
- Potency [16]: inactive
- outcome [17]: inactive
- Potency [18]: inactive
- Potency [19]: inactive

Compound: COc1c2occc2c(OC)c2c(=O)cc(C)oc12
- Potency [1]: > 20.6 µM
- Potency [2]: > 20.6 µM
- outcome [3]: inactive

Compound: c1ccc(-c2ccc(C(c3ccccc3)n3ccnc3)cc2)cc1 (configuration not stated)
- Potency [1]: > 20.6 µM

Compound: CN(C)CCCOc1nn(Cc2ccccc2)c2ccccc12
- Potency [1]: > 20.6 µM
- Potency [2]: > 20.6 µM
- outcome [3]: inactive

Compound: C[C@H](CCC(=O)O)[C@H]1CC[C@H]2[C@@H]3C(=O)C[C@@H]4CC(=O)CC[C@]4(C)[C@H]3CC(=O)[C@]12C
- Potency [1]: > 20.6 µM

Compound: CCC(C(=O)OCCN(CC)CC)c1ccccc1 (configuration not stated)
- Potency [1]: > 20.6 µM

Compound: CCCC(=O)Nc1ccc(OCC(O)CNC(C)C)c(C(C)=O)c1 (configuration not stated)
- Potency [1]: > 20.6 µM

Compound: CCN1CCN(c2cc3c(cc2F)c(=O)c(C(=O)O)cn3C2CC2)CC1
- Potency [1]: > 20.6 µM

Compound: CC(CCc1ccccc1)NCC(O)c1ccc(O)c(C(N)=O)c1 (configuration not stated)
- Potency [1]: > 20.6 µM

Compound: CN=C(NC#N)NCCSCc1csc(N=C(N)N)n1
- Potency [1]: > 46 µM
- Potency [2]: > 46 µM

Compound: CCCCCCCCCCCCCCCC[N+](C)(C)CCN(Cc1ccc(OC)cc1)c1ncccn1
- Potency [1]: > 20.6 µM
- Potency [2]: > 20.6 µM
- outcome [3]: inactive

Compound: C[C@]12CC[C@H]3[C@@H](CCC4=CC(=O)CC[C@@]43C)[C@@H]1CC[C@@H]2C(=O)CO
- Potency [1]: 0.0356 µM (active)

Compound: CC1(C)O[C@@H]2C[C@H]3[C@@H]4C[C@H](F)C5=CC(=O)CC[C@]5(C)[C@H]4[C@@H](O)C[C@]3(C)[C@]2(C(=O)CO)O1
- Potency [1]: 0.00217 µM (active)

Compound: CCN(CCCCOC(=O)c1ccc(OC)c(OC)c1)C(C)Cc1ccc(OC)cc1 (configuration not stated)
- Potency [1]: > 20.6 µM

Compound: C[C@@H]1C[C@H]2[C@@H]3CCC4=CC(=O)C=C[C@]4(C)[C@@]3(F)[C@@H](O)C[C@]2(C)[C@H]1C(=O)CO
- Potency [1]: > 20.6 µM

Compound: CC(=O)N(O)CCCCCNC(=O)CCC(=O)N(O)CCCCCNC(=O)CCC(=O)N(O)CCCCCN
- Potency [1]: > 20.6 µM
- Potency [2]: > 20.6 µM
- outcome [3]: inactive
- outcome [10]: inactive

Compound: CCCCC(=O)O[C@]1(C(=O)CO)CC[C@H]2[C@@H]3CCC4=CC(=O)CC[C@]4(C)[C@H]3[C@@H](O)C[C@@]21C
- Potency [1]: 0.000459 µM (active)

Compound: Oc1ccc(O)cc1
- Potency [1]: > 46 µM
- Potency [2]: > 46 µM
- outcome [3]: inactive
- Potency [4]: 20 µM (active)
- Potency [5]: 20 µM (active)
- Potency [6]: 39.8 µM (active)
- Potency [20]: 79.4 µM (active)
- Potency [7]: 3.16 µM (active)
- activity change, negative = cytotoxicity [9]: -96.1% (active)
- outcome [10]: inactive
- Potency [11]: inactive
- Potency [12]: inactive
- outcome [13]: inactive
- Potency [14]: inactive
- outcome [15]: inactive
- Potency [16]: inactive
- outcome [17]: inactive
- Potency [18]: inactive

Compound: CCn1cc(C(=O)O)c(=O)c2cnc(N3CCCC3)nc21
- Potency [1]: > 20.6 µM
- Potency [2]: > 20.6 µM
- outcome [3]: inactive
- outcome [10]: inactive

Source: PubChem BioAssay (NCATS)
